Data taken from PubChem BioAssay AID1724 (National Center for Advancing Translational Sciences (NCATS), 2009).
Records with an inconclusive call do not appear. A call without a number means that no potency is given here. Activity calls are given as the source filed them. Calls come from the whole dose curve; as a rule, active = well fitted inhibition curve with a large enough effect; inconclusive = small, poorly fitted or top-dose-only effect, or effect the other way; inactive = no such curve, though single readings can be large or run the other way.

Test: Confirmation Concentration-Response Assay for Inhibitors of the ERK Signaling Pathway using a Homogeneous Screening Assay
Details: HEK293 cells, hormone-stimulated phospho-ERK AlphaScreen; series mostly up to 40.9 µM
Source text: qHTS Assay for Inhibitors of the ERK Signaling Pathway using a Homogeneous Screening Assay
NIH Chemical Genomics Center [NCGC]
NIH Molecular Libraries Screening Centers Network [MLSCN]
Assay Submitter (PI): Dr. Wei Zheng, NCGC/NIH
The Ras/extracellular-signal-regulated kinase (ERK) mitogen activated protein (MAP) kinase signaling pathway (ERK1/2 cascade) plays is a key role in transmitting signals from the cell surface to the nucleus (Nishida and Gotoh 1993; Chang and Karin, 2001). The cascade is initiated by the small G-protein Ras, which recruits Raf […], where activation occurs. Alternatively, this pathway can be activated by elevating intracellular cAMP.
Activation of the ERK pathway is essential in increased cell division and cell survival. Sustained and constitutive activation of the ERK pathway, however, has been linked to uncontrolled cell proliferation, increased cell survival, and tumor progression. Thus, the ERK has been as an attractive target for cancer chemotherapy in the past few years (Sebolt-Leopold and Herrera, 2004). Given its physiological and pathological importance, assessment of ERK phosphorylation has been broadly performed in both basic research and drug discovery. Most assays for the measurement of ERK phosphorylation use the antibody-based detection methods, such as western blot and ELISA. These assays require multiple reagent additions with cell wash steps and are not suitable for high-throughput screening.
The current cell-based ERK phosphorylation assay was performed using AlphaScreen platform. […]
HEK293 cells stably expressing type-1 vasopressin receptor (V1b) were maintained in DMEM medium (Invitrogen, Carlsbad, CA) at 37C under a humidified atmosphere containing 5% CO2 and 95% air. […] The ERK phosphorylation in cells was determined using an AlphaScreen assay kit provided by PerkinElmer. […] AC50 values were determined from concentration-response data modeled with the standard Hill equation. […]
(10) Detect the assay plate in an EnVision plate reader (PerkinElmer) using the AlphaScreen detection mode. […]

SMILES	Potency
N#Cc1c(Cl)c(Cl)c(Cl)c(C#N)c1Cl	2.24 µM (active)
CC1=CC(=O)c2c(O)cccc2C1=O	inactive
O=C1NC(=O)C(=Cc2ccccc2Oc2ccc(F)cc2)C(=O)N1	inactive
